PubChem BioAssay (NCI)
About 79,000 compounds went through this panel and 15% of them were active in at least one assay; those are over-represented in the sample as a whole. Active and inactive are the calls of the source. Rule as the data show it: active = growth inhibition above about 70%; inactive = the rest.

How the values were obtained:
[1] = NCI Yeast Anticancer Drug Screen. Data for the rad52 strain (AID 147);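 also: 0% = growth of vehicle-treated control cultures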; details: S. cerevisiae rad52 mutant growth inhibition, stronger effect = higher value
In short: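 Yeast strain carrying a DNA damage repair alteration was exposed to test compounds. Growth inhibition was measured relative to vehicle-treated controls.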

[2] = NCI Yeast Anticancer Drug Screen. Data for the wt1 strain (AID 149);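 also: 0% = growth of vehicle-treated wt1 cultures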; details: S. cerevisiae wt1 strain (SPY 50644) growth inhibition, stronger effect = higher value
In short: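 Measured: growth of wt1 yeast under compound versus vehicle treatment, reported as inhibition.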

[3] = NCI Yeast Anticancer Drug Screen. Data for the rad50EPP+ strain (AID 151);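 also: 0% = growth of vehicle-treated control cultures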; details: S. cerevisiae rad50 mutant strain, stronger effect = higher value
In short: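 Yeast strain carrying rad50 alteration (rad50EPP+) exposed to compounds; growth inhibition measured relative to vehicle-treated controls.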

[4] = NCI Yeast Anticancer Drug Screen. Data for the mgt1 strain (AID 153); details: S. cerevisiae mgt1 mutant growth inhibition, stronger effect = higher value
In short: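 Yeast mgt1 strain (DNA repair/cell-cycle alteration panel) exposed to compounds; growth inhibition measured relative to vehicle-treated controls.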

[5] = NCI Yeast Anticancer Drug Screen. Data for the rad50 strain (AID 155);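 also: 0% = growth of vehicle-only cultures of the same strain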; details: S. cerevisiae rad50 strain growth inhibition, stronger effect = higher value
In short: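 Growth of the mutant yeast was measured after compound exposure and referenced to vehicle-treated cultures.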

[6] = NCI Yeast Anticancer Drug Screen. Data for the mec2-1 strain (AID 157); details: S. cerevisiae mec2-1 strain, stronger effect = higher value
In short: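 mec2-1 yeast strain, carrying an alteration in DNA damage repair or cell cycle control, was exposed to compounds; growth inhibition was measured relative to vehicle-treated controls.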

[7] = NCI Yeast Anticancer Drug Screen. Data for the sgs1 mgt1 strain (AID 161);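 also: 0% = growth of cultures given vehicle only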; details: S. cerevisiae sgs1 mgt1 strain, stronger effect = higher value
In short: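 Percent growth inhibition was derived by comparing compound-exposed mutant yeast with vehicle-exposed cultures. The strain carries alterations in DNA damage repair.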

[8] = NCI Yeast Anticancer Drug Screen. Data for the CLN2oe strain (AID 163);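 also: 0% = growth of vehicle-only control cultures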; details: S. cerevisiae CLN2oe strain, stronger effect = higher value
In short: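 Yeast cells carrying a defined cell-cycle control alteration were exposed to test compounds. Growth inhibition was scored against vehicle-treated control cultures.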

[9] = NCI Yeast Anticancer Drug Screen. Data for the cln2 rad14 strain (AID 165);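 also: 0% = growth equal to vehicle treated cultures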; details: S. cerevisiae cln2 rad14 strain, stronger effect = higher value
In short: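 Yeast carrying cln2 and rad14 alterations (cell cycle control and DNA damage repair) were exposed to compounds. Growth inhibition was measured against vehicle-treated controls.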

[10] = NCI Yeast Anticancer Drug Screen. Data for the bub3 strain (AID 167); details: S. cerevisiae bub3 mutant strain, stronger effect = higher value
In short: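 Whole-cell yeast assay. The mutant strain was incubated with compounds, and growth inhibition was determined by comparison with vehicle-treated cells.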

[11] = NCI Yeast Anticancer Drug Screen. Data for the wt2 strain (AID 169);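 also: 0% = growth of vehicle-treated yeast cultures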; details: S. cerevisiae wt2 strain growth inhibition, stronger effect = higher value
In short: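 Yeast cells were exposed to test compounds, and growth inhibition was measured relative to vehicle-treated controls.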

[12] = NCI Yeast Anticancer Drug Screen. Data for the mlh1 strain (AID 171);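 also: 0% = growth of vehicle-treated control cultures of the same strain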; details: S. cerevisiae mlh1 strain growth inhibition, stronger effect = higher value
In short: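 Yeast carrying a defined genetic alteration in DNA damage repair or cell cycle control were exposed to test compounds. Growth inhibition was measured relative to vehicle-treated controls.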

[13] = NCI Yeast Anticancer Drug Screen. Data for the sgs1 strain (AID 173);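 also: 0% = growth of vehicle-only control cultures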; details: S. cerevisiae sgs1 mutant, stronger effect = higher value
In short: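 Yeast mutant strains carrying defined defects in DNA damage repair or cell cycle control were exposed to test compounds. Growth inhibition was scored against vehicle-treated controls.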

[14] = NCI Yeast Anticancer Drug Screen. Data for the rad18 strain (AID 177); details: S. cerevisiae rad18 mutant growth inhibition, stronger effect = higher value
In short: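 Yeast carrying a defined DNA damage repair alteration were exposed to compounds. Growth inhibition was expressed relative to vehicle-treated controls.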

[15] = NCI Yeast Anticancer Drug Screen. Data for the mlh1 rad18 strain (AID 175); details: S. cerevisiae mlh1 rad18 strain growth inhibition, stronger effect = higher value
In short: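 Growth inhibition of the yeast strain was measured after compound exposure and expressed relative to vehicle-treated controls. The strain carries defined defects in DNA damage repair.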

[16] = at 5.0 µM (retest, dose inferred, filed as 0.5)
[17] = at 50.0 µM (retest, dose inferred, filed as 5.0)

Measured: growth inhibition

C/C(=N\NC(=S)SCc1ccccc1)c1ccccn1
active: [1]; at 33.0 µM 93% | [1]; at 100.0 µM 91% | [2]; at 33.0 µM 95% | [2]; at 100.0 µM 94% | [3]; at 11.0 µM 78% | [3]; at 33.0 µM 95% | [3]; at 100.0 µM 92% | [4]; at 11.0 µM 83% | [4]; at 33.0 µM 96% | [4]; at 100.0 µM 92% | [5]; at 33.0 µM 95% | [5]; at 50.0 µM 88% | [5]; at 100.0 µM 92% | [6]; at 11.0 µM 92% | [6]; at 33.0 µM 96% | [6]; [17] 96% | [6]; at 50.0 µM 90.2% | [6]; at 100.0 µM 92% | [7]; [17] 95% | [7]; at 50.0 µM 86.2% | [8]; at 33.0 µM 96% | [8]; at 100.0 µM 89% | [9]; [17] 95% | [9]; at 50.0 µM 86.1% | [10]; at 11.0 µM 82% | [10]; at 33.0 µM 95% | [10]; [17] 95% | [10]; at 50.0 µM 87% | [10]; at 100.0 µM 91% | [11]; at 11.0 µM 72% | [11]; at 33.0 µM 95% | [11]; at 100.0 µM 92% | [12]; at 11.0 µM 83% | [12]; at 33.0 µM 96% | [12]; at 100.0 µM 92% | [13]; at 11.0 µM 78% | [13]; at 33.0 µM 97% | [13]; at 100.0 µM 94% | [14]; at 11.0 µM 80% | [14]; at 33.0 µM 96% | [14]; at 100.0 µM 91%
inactive: [1]; at 1.2 µM 15% | [1]; at 3.7 µM 13% | [1]; at 11.0 µM 60% | [2]; at 1.2 µM -13% | [2]; at 3.7 µM -15% | [2]; at 11.0 µM 58% | [3]; at 1.2 µM 40% | [3]; at 3.7 µM 47% | [4]; at 1.2 µM 13% | [4]; at 3.7 µM 24% | [5]; at 1.2 µM 17% | [5]; at 3.7 µM 22% | [5]; [16] 8% | [5]; at 11.0 µM 69% | [5]; [17] 0% | [6]; at 1.2 µM 38% | [6]; at 3.7 µM 51% | [6]; [16] -5% | [7]; [16] -1% | [8]; at 1.2 µM 2% | [8]; at 3.7 µM 2% | [8]; at 11.0 µM 60% | [9]; [16] 3% | [10]; at 1.2 µM 3% | [10]; at 3.7 µM 20% | [10]; [16] 30% | [11]; at 1.2 µM -36% | [11]; at 3.7 µM -25% | [12]; at 1.2 µM 13% | [12]; at 3.7 µM 24% | [13]; at 1.2 µM 37% | [13]; at 3.7 µM 46% | [14]; at 1.2 µM 39% | [14]; at 3.7 µM 53%

NC(N)=N/N=C\c1c2ccccc2cc2ccccc12
active: [1]; at 100.0 µM 94% | [2]; at 100.0 µM 95% | [4]; at 100.0 µM 95% | [5]; at 100.0 µM 94% | [6]; at 100.0 µM 93% | [8]; at 100.0 µM 78% | [10]; at 100.0 µM 75% | [11]; at 100.0 µM 96% | [12]; at 100.0 µM 93% | [13]; at 100.0 µM 93% | [15]; [17] 81% | [15]; at 50.0 µM 72.7% | [14]; at 100.0 µM 95%
inactive: [1]; at 1.2 µM -73% | [1]; at 3.7 µM -78% | [1]; at 11.0 µM -50% | [1]; at 33.0 µM 27% | [2]; at 1.2 µM -38% | [2]; at 3.7 µM -29% | [2]; at 11.0 µM -29% | [2]; at 33.0 µM -27% | [3]; at 1.2 µM -28% | [3]; at 3.7 µM -20% | [3]; at 11.0 µM -7% | [3]; at 33.0 µM 6% | [3]; at 100.0 µM 23% | [4]; at 1.2 µM -38% | [4]; at 3.7 µM -54% | [4]; at 11.0 µM -34% | [4]; at 33.0 µM 3% | [5]; at 1.2 µM -16% | [5]; at 3.7 µM -17% | [5]; [16] 22% | [5]; at 11.0 µM -8% | [5]; at 33.0 µM 36% | [5]; [17] 66% | [5]; at 50.0 µM 17.1% | [6]; at 1.2 µM -58% | [6]; at 3.7 µM -37% | [6]; [16] 18% | [6]; at 11.0 µM -45% | [6]; at 33.0 µM -10% | [6]; [17] 42% | [6]; at 50.0 µM 36.9% | [7]; [16] 8% | [7]; [17] 47% | [7]; at 50.0 µM 33.6% | [8]; at 1.2 µM -29% | [8]; at 3.7 µM 6% | [8]; at 11.0 µM -4% | [8]; at 33.0 µM 18% | [9]; [16] -2% | [9]; [17] 25% | [9]; at 50.0 µM 1.85% | [10]; at 1.2 µM -43% | [10]; at 3.7 µM -55% | [10]; [16] 3% | [10]; at 11.0 µM -59% | [10]; at 33.0 µM -44% | [10]; [17] 14% | [10]; at 50.0 µM 21% | [11]; at 1.2 µM -47% | [11]; at 3.7 µM -64% | [11]; at 11.0 µM -59% | [11]; at 33.0 µM -35% | [12]; at 1.2 µM -61% | [12]; at 3.7 µM -45% | [12]; at 11.0 µM -44% | [12]; at 33.0 µM 11% | [13]; at 1.2 µM -25% | [13]; at 3.7 µM -31% | [13]; at 11.0 µM -44% | [13]; at 33.0 µM -1% | [15]; [16] 29% | [14]; at 1.2 µM -74% | [14]; at 3.7 µM -68% | [14]; at 11.0 µM -51% | [14]; at 33.0 µM -30%
